Screening data: PubChem, National Center for Advancing Translational Sciences (NCATS)
Tau FP inhib: tau fibrillization inhibition (FP); P10636; K18 P301L tau heparin fibrillization, Alexa594 FP, 6 h; Potency, µM (doses to about 57.7 µM), hits mostly inhibitors; 280,000 tested, 0.39% active; AID 1468; active means well fitted curve in the direction sought with a large enough effect; inconclusive means small, poorly fitted or top-dose-only effect, or another doubt; inactive means no such curve, though single readings can be large; an effect the other way counts as inactive or inconclusive; further: nearly all actives have a fitted effect of over 55% in size
Target sequence (P10636 561-689 P618L limits assumed): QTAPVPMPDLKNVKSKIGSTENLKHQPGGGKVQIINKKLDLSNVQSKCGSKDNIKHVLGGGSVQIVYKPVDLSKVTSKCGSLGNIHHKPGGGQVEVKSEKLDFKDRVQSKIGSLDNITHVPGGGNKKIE
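Read-out: fluorescence polarization of Alexa 594-labeled tau (0.24 uM), 555 nm excitation, 632 nm emission. Mixtures held 15 uM unlabeled K18 P301L, compound and 20 uM heparin, pH 7 acetate buffer, incubated 6 hr at 37 C.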
FBPA coupling cs: inhibits coupling enzyme system, counter-screen for aldolase hits | coupling enzyme system counterscreen, AmpLite Red fluorescence | activity change, negative = inhibition, % at 58.2 µM, hits read low | 290,000 tested, 0.67% active; in the data active means activity change below about -30%
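First, compound is pin-transferred into glyceraldehyde-3-phosphate coupling-enzyme reagent at 57.5 uM final and held 10 min at RT. Next, substrate, coupling system and AmpLite Red are added. After 20 min RT, fluorescence (525/598 nm) is read.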
Tau fluor counter: counter-screen for tau fibril formation inhibitors. 280,000 tested, 0.93% active. AID 1463. tau K18 P301L Alexa594 fluorescence, heparin fibrillization. Potency, µM (series often up to 57.7 µM); active means well fitted curve in the direction sought with a large enough effect; inconclusive means small, poorly fitted or top-dose-only effect, or another doubt; inactive means no such curve, though single readings can be large; an effect the other way counts as inactive or inconclusive; further: nearly all actives have a fitted effect of over 55% in size
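Human K18 P301L tau (15 uM unlabeled plus 0.24 uM Alexa 594-labeled, final) in 100 mM sodium acetate pH 7 was mixed with compound and 20 uM heparin and incubated 6 hr at 37 C.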
Tau fibril ThT: inhibitors of human tau fibril formation, thioflavin T binding; recombinant tau K18 P301L (four-repeat tau fragment), heparin-induced fibrillization, ThT fluorescence; Potency, µM (doses to about 57.4 µM), usual class: inhibitors; 270,000 tested, 2.1% active; active means well fitted curve in the direction sought with a large enough effect; inconclusive means small, poorly fitted or top-dose-only effect, or another doubt; inactive means no such curve, though single readings can be large; an effect the other way counts as inactive or inconclusive; further: nearly all actives have a fitted effect of over 55% in size
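Heparin-induced (20 uM) aggregation of recombinant human K18 P301L tau, 15 uM unlabeled with 0.24 uM labeled, pH 7 acetate buffer, 6 hr at 37 C with compound. Fibrils quantified by 30 uM ThT fluorescence after 1 hr ambient incubation.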
Casp1 catalase: counter-screen for redox active human caspase-1 inhibitors with catalase; shares compounds with FBPA coupling cs; caspase-1 Ac-WEHD-AFC fluorescence rate, catalase buffer; Potency, µM (series often up to 57.5 µM), actives largely listed as inhibitors; 30 tested, under 10 active; AID 888
CASP1 inh CRC: blocks human caspase-1 activity in concentration-response; purified caspase-1, fluorogenic substrate cleavage; AID 896; Potency, µM (top dose mostly 57.5 µM), usual class: inhibitors; shares compounds with FBPA coupling cs; 60 tested, 20% active
Casp7 confirm: confirmation of allosteric or competitive inhibitors of human caspase-7 | shares compounds with FBPA coupling cs | recombinant caspase-7, fluorogenic substrate cleavage | Potency, µM (doses to about 57.5 µM), hits mostly inhibitors | 60 tested, under 10 active; active means well fitted inhibition curve with a large enough effect in the main read-out, with a control signal flat, not every such curve was filed as active; inconclusive means small, poorly fitted or top-dose-only effect, or a change in a side signal; inactive means no such curve, though single readings can be large or run the other way
Target sequence (P55210 24-198 limits assumed): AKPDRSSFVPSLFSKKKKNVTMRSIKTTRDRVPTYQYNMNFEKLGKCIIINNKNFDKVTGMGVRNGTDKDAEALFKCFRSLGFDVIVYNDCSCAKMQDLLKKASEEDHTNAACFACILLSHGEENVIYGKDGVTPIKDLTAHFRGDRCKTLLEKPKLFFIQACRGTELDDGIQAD
Target sequence (P55210 207-303 limits assumed): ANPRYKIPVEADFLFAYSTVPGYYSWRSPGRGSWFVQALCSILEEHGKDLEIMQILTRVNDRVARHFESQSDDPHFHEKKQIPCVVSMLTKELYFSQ
Casp7 cysteine: counter-screen for redox active caspase-7 inhibitors: cysteine buffer | 60 tested, under 10 active | caspase-7 enzyme with cysteine, fluorogenic substrate, redox counterscreen | shares compounds with FBPA coupling cs | Potency, µM (series often up to 57.5 µM), most hits filed as inhibitors
Casp7 catalase: counter-screen for redox active caspase-7 inhibitors: catalase buffer. shares compounds with FBPA coupling cs. AID 909. Caspase-7 Ac-DEVD-AFC fluorescence rate, catalase buffer. Potency, µM (doses to about 57.5 µM), actives largely listed as inhibitors. 30 tested, under 10 active
Casp1 cysteine: counter-screen for redox active caspase-1 inhibitors: cysteine buffer; 60 tested, under 10 active; recombinant caspase-1, fluorogenic substrate, cysteine buffer; Potency, µM (series often up to 57.5 µM), usual class: inhibitors; shares compounds with FBPA coupling cs
Each line names hits and unclear results; the compound was inactive in the other large screens (follow-up assays come after a bar, where shown). Hits are enriched below; roughly 2.7% of the tested compounds scored in any of these assays. Unless noted, the call rests on the fitted dose curve; in most records, active means well fitted inhibition curve with a large enough effect in the main read-out, with a control signal flat; inconclusive means small, poorly fitted or top-dose-only effect, or a change in a side signal; inactive means no such curve, though single readings can be large or run the other way.

O=C(/C=C/c1ccc(-c2ccccc2[N+](=O)[O-])o1)c1ccc(F)cc1	Tau fibril ThT inconclusive
COc1cc(=O)[nH]c(SCc2c(F)c(F)c(F)c(F)c2F)n1	none | CASP1 inh CRC inactive | Casp7 confirm inactive | Casp7 cysteine inactive | Casp1 cysteine inactive
O=c1c(-c2cccs2)nc2cncnc2n1C1CC1	none (no result: Tau FP inhib, Tau fluor counter, Tau fibril ThT)
Cc1ccc(O)c(C2=NCCNC(C(F)(F)F)=C2)c1	none
Cc1ccc(O)c(C2=Nc3ccccc3N=C(c3cccc([N+](=O)[O-])c3)C2)c1	Tau fluor counter inconclusive, Tau fibril ThT inconclusive
NC(=NCCc1c[nH]c2ccccc12)NS(=O)(=O)c1ccc(F)cc1	none
N#CC1=C2SCN(Cc3ccccc3)CN2C(=O)CC1c1cccs1 (stereo not drawn)	Tau FP inhib inconclusive, FBPA coupling cs -40, Tau fibril ThT 28µM | Casp1 catalase inactive | CASP1 inh CRC inactive | Casp7 confirm inactive | Casp7 cysteine inactive | Casp7 catalase inactive | Casp1 cysteine inactive
CCOc1ccc(NC(=O)NC(CC)Cn2nnc3ccccc3c2=O)cc1 (stereo not drawn)	Tau fibril ThT inconclusive (no result: FBPA coupling cs)
CC(=O)Nc1cc(OC(C)=O)c2nonc2c1OC(C)=O	Tau FP inhib 2µM, FBPA coupling cs -77, Tau fluor counter inconclusive, Tau fibril ThT 1.1µM | Casp1 catalase inactive | CASP1 inh CRC inactive | Casp7 confirm inactive | Casp7 cysteine inactive | Casp7 catalase inactive | Casp1 cysteine inconclusive
